Results: article PMC4336329 (PLoS ONE, 2015)
Hit rate of the full screen: of about 310,000 compounds, about 14,000 (4.5%) showed an effect of 50% or more. Effects have a minus sign here. Shown is part of a subset that was picked to be rich in strong results.

target: human ether-à-go-go-related gene (hERG) potassium channel (human, UniProt Q12809); assay: primary screen, population patch clamp on CHO cells stably expressing hERG; higher = less effect of the substance
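Further: peak tail current of the secondary pulse compared with the same well before compound.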

Chain of human ether-à-go-go-related gene (hERG) potassium channel (Q12809 whole entry, looked up): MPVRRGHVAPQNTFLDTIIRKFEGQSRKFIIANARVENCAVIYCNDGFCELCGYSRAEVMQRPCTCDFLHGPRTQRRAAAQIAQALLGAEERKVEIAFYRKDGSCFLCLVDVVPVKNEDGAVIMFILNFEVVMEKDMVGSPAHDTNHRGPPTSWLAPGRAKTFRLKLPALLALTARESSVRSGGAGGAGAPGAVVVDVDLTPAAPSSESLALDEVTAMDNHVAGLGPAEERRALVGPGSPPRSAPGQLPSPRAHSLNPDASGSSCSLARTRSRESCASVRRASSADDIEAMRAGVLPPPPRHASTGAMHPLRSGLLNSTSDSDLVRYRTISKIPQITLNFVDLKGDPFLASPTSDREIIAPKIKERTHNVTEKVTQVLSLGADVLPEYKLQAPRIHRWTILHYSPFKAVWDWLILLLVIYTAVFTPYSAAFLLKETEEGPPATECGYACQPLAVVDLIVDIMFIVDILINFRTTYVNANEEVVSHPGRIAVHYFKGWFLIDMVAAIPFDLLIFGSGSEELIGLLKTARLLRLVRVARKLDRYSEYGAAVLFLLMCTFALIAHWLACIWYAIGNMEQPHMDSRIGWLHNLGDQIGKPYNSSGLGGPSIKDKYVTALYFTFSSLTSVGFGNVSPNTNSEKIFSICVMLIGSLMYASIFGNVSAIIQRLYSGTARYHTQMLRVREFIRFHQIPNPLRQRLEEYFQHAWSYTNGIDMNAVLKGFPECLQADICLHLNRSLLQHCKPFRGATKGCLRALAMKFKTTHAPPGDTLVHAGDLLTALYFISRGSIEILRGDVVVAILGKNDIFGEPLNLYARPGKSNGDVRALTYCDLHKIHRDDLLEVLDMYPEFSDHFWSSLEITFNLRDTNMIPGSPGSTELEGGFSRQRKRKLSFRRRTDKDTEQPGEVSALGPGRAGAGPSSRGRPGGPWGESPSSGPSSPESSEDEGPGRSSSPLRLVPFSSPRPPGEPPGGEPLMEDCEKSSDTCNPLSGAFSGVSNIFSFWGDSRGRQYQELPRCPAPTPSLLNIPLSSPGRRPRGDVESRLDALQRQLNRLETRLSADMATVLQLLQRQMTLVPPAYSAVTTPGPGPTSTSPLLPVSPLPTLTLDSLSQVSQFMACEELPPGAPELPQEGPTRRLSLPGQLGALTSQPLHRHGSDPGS

Structure (SMILES) | hERG current change (%, negative = inhibition) at 10uM [%]
O=C(N/N=C/c1ccc[nH]1)c1ccncc1 | 20.2
O=C(CN1CCN(c2ccc(F)cc2)CC1)Nc1ccc(F)c(F)c1 | -27.8
CCCCn1c(SCc2ncc(-c3ccccc3)o2)nc2cc(S(N)(=O)=O)ccc21 | -50.5
CCCNC(=O)CCc1c(C)nc2c(c(C)nn2-c2ccccc2)c1C | 0.304
C=CCNC(=O)C1CCN(c2cc(C)nc(-c3ccccc3)n2)CC1 | -58.2
COc1cccc(CNCCc2c[nH]c3ccccc23)c1OCc1ccccc1.Cl | -47
CC(=O)c1cccc(NC(=O)C(C)OC(=O)Cc2c[nH]c3ccccc23)c1 (stereo not shown) | -2.32
Cc1ccc(-c2nc3ccccn3c2NCc2ccc3c(c2)OCO3)cc1 | -69.3
O=[N+]([O-])c1ccc(Cc2ccccn2)cc1 | -15.7
COC(=O)c1c(NC(=O)C2CCC2)sc(C(=O)N(C)C)c1C | 4
O=C(COC(=O)c1cc(-c2ccccc2)nc2ccccc12)Nc1ccc2c(c1)OCO2 | 10.7
Cc1cc(N2CCN(C)CC2)nc(-c2ccccc2O)n1 | -41.9
CCN(CC)c1ccc2c(C)c(CN3CCOCC3)c(=O)oc2c1 | -11.1
COc1ccccc1N1CCN(c2ccnc3cc(Cl)ccc23)CC1 | -43.4
Nn1c(SCc2cccc(Cl)c2)nnc1-c1ccncc1 | -2.64
OC(CN1CCN(c2ccccc2Cl)CC1)c1ccccc1 (stereo not shown) | -42.3
Cc1cccc(C(=O)NCC(=O)NC(C)CCc2ccccc2)c1 (stereo not shown) | -0.165
COc1cccc(CNC(=O)CN2C(=O)COc3ccc(S(=O)(=O)N4CCCCCC4)cc32)c1 | 24.8
CCc1cccc(NC(=O)C2CCCN2S(=O)(=O)c2ccc3c(c2)CC(C)N3C(C)=O)c1 (stereo not shown) | -71.2
CC(=O)c1cccc(NC(=O)COc2cc3oc(=O)c(CC(C)O)c(C)c3cc2Cl)c1 (stereo not shown) | -57.7
CCn1c(SC)nnc1C1CCN(CC(=O)Nc2ccccc2N2CCOCC2)CC1 | -31
COCCN(C(=O)CCCC(=O)Nc1ccccn1)C(C(=O)NC1CCCC1)c1ccc(C)cc1 (stereo not shown) | -5.66
COc1ccc(CNC(=O)CN(Cc2ccccc2Cl)C(=O)c2csnn2)cc1 | -34.8
CC(C)(C)c1ccc(OC(=O)N2CCOCC2)cc1 | 14
CNCc1c(OCc2ccc(F)cc2)ccc2ccccc12.Cl | -49.1
CCN(CC)CCCNc1nc(SC)nc2sc3c(c12)CCN(C)C3 | 11
COCCNC(=O)/C(C#N)=C/c1ccc(O)cc1 | 10.6
O=C(c1cnc(-c2ccc(Cl)cc2)s1)c1ccc(Cl)cc1Cl | 5.71

Structure (SMILES) | hERG current change (%, negative = inhibition) at 10uM [%]
COc1cc2ccccc2cc1C(=O)N1CCN(c2ccccc2O)CC1 | -59.7
COc1cccc(N/N=C/c2cccc(Br)c2O)c1 | -11.1
CC1CN(c2ncnc3c2c(-c2ccccc2)cn3-c2ccc(F)cc2)CC(C)O1 (stereo not shown) | 12
CCn1c(SCC(=O)NCC(=O)Nc2ccc(F)cc2)nnc1-c1cccs1 | -25.1
Cc1ccc(N2C(=O)C3CC(c4ccccc4)=C4C5C=CC(C6C(=O)N(c7ccc(C)cc7)C(=O)C56)C4C3C2=O)cc1 (stereo not shown) | -73.6
COc1cccc(C(=O)N2CCC(N3CC(C)OC(C)C3)CC2)c1.O=C(O)C(=O)O (stereo not shown) | 14.4
COCCN(CC(=O)Nc1cccc(C)c1C)C(=O)c1cc2ccccc2cc1OC | -26.7
COCCN(C(=O)CCC(=O)Nc1nccs1)C(C(=O)NC(C)(C)C)c1ccc(C)cc1 (stereo not shown) | 5.03
CCCS(=O)(=O)N1CCCC(C(=O)NCc2ccc(C)cc2)C1 (stereo not shown) | 4.91
Cc1c(C(=O)N2CCN(c3ccccc3)CC2)sc2nc3n(c(=O)c12)CCC3 | 6.84
O=C1OC(CCl)CN1Cc1c(Cl)cccc1Cl (stereo not shown) | -0.492
NC(=O)CSC1=Nc2ccccc2C2=NC(c3ccccc3)C(=O)N12 (stereo not shown) | 1.61
Cc1ccc(S(=O)(=O)NCCC(=O)N2CCN(S(=O)(=O)c3ccccc3)CC2)cc1C | -16.6
CCN(Cc1ccccc1)C(=O)CN1C(=O)NC(CC)(c2ccc(F)cc2)C1=O (stereo not shown) | -7.55
CCN(CC)c1ccc(S(=O)(=O)N2CCOCC2)cc1NC(=O)CSC(=S)N1CCCC1 | -32.2
Cn1nc(C(=O)NCC2CCCO2)c2ccccc2c1=O (stereo not shown) | -3
CCOC(=O)C1CCN(Cc2ccc(OC)cc2OC)CC1 | -45.2
C/C(=N\NC(=O)c1ccccc1O)C1C(=O)c2ccccc2C1=O | -0.25
CCCc1nnc(NC(=O)c2cc(OC)cc(OC)c2)s1 | -4.25
COc1cc(CNCc2ccccn2)ccc1OCc1c(Cl)cccc1Cl.Cl | -51.5
CS(=O)(=O)c1ccc(C(=O)N2CCN(Cc3ccccc3)CC2)cc1 | -55
CCOC(=O)C1(CCc2ccccc2)CCN(C(=O)Cc2nonc2C)CC1 | -21.4
CCC(C)(CC(=O)N(C)CCC#N)c1ccccc1 (stereo not shown) | -0.111
COc1ccc(-c2noc(CN(C)C(=O)CCN3C(=O)[C@H]4CC=CC[C@H]4C3=O)n2)cc1 | -2
CCOc1ccc(NC(=O)N2C[C@H]3C[C@@H](C2)c2cccc(=O)n2C3)cc1 | 8.54
O=C(COC(=O)c1cc(-c2ccccc2Cl)nc2ccccc12)Nc1ncc(C(F)(F)F)cc1Cl | -10.9
CCOCc1nnc(NC(=O)c2cc(C(=O)OC)cc([N+](=O)[O-])c2)s1 | 21.3
